Reference: PubChem BioAssay (NCATS)
Records with an inconclusive call do not appear. Where a call stands in place of a potency, no number is given. Active and inactive are the calls of the source. Calls come from the whole dose curve; as a rule, active = well fitted inhibition curve with a large enough effect; inconclusive = small, poorly fitted or top-dose-only effect; inactive = flat fitted curve, though single readings scatter.

Experiments:
Assay in all cases: qHTS profiling for inhibitors of Plasmodium falciparum proliferation (AID 504749); note: nearly all actives have a fitted effect of over 60% in size
Settings in all cases: P. falciparum in erythrocytes, SYBR Green DNA, 72 h; series mostly up to 28.7 µM
CP185 = system: CP185
Method in brief: (§1)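 P. falciparum-infected erythrocytes (0.3% parasitemia, 2.5% hematocrit final) were exposed to compounds for 72 h at 37 C in 5% CO2, then lysed with SYBR Green buffer overnight at room temperature; parasite DNA fluorescence was normalized to artemisinin and DMSO controls.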

CP192 = system: CP192
Method in brief: as §1

CP237 = system: CP237
Method in brief: as §1

CP262 = system: CP262
Method in brief: as §1

CP191 = system: CP191
Method in brief: as §1

CP201 = system: CP201
Method in brief: as §1

CP215 = system: CP215
Method in brief: as §1

CP217 = system: CP217
Method in brief: as §1

CP238 = system: CP238
Method in brief: as §1

CP247 = system: CP247
Method in brief: as §1

CP250 = system: CP250
Method in brief: as §1

CP252 = system: CP252
Method in brief: as §1

CP256 = system: CP256
Method in brief: as §1

CP260 = system: CP260
Method in brief: as §1

CP265 = system: CP265
Method in brief: as §1

CP266 = system: CP266
Method in brief: as §1

CP268 = system: CP268
Method in brief: as §1

CP211 = system: CP211
Method in brief: as §1

CP194 = system: CP194
Method in brief: as §1
Potency is the fitted concentration of half-maximal effect.

CCC1(C2=NCCN2)Cc2ccccc2O1 (configuration not stated)
Potency (CP185): 10 µM (active)
Potency (CP192): inactive
Potency (CP237): 10 µM (active)
Potency (CP262): inactive

Clc1cccc(N2CCNCC2)c1
Potency (CP185): inactive
Potency (CP191): inactive
Potency (CP192): inactive
Potency (CP201): inactive
Potency (CP215): inactive
Potency (CP217): inactive
Potency (CP238): inactive
Potency (CP247): inactive
Potency (CP250): inactive
Potency (CP252): inactive
Potency (CP256): inactive
Potency (CP260): inactive
Potency (CP262): inactive
Potency (CP265): inactive
Potency (CP266): inactive
Potency (CP268): inactive

Cc1cccc(C)c1NC1=NCCCS1
Potency (CP191): inactive
Potency (CP192): inactive
Potency (CP237): 7.08 µM (active)
Potency (CP247): inactive
Potency (CP250): inactive
Potency (CP266): inactive

CC(C)(N)Cc1ccc(Cl)cc1
Potency (CP185): inactive
Potency (CP191): inactive
Potency (CP192): inactive
Potency (CP201): inactive
Potency (CP211): inactive
Potency (CP215): inactive
Potency (CP217): inactive
Potency (CP237): 8.91 µM (active)
Potency (CP238): inactive
Potency (CP247): inactive
Potency (CP250): inactive
Potency (CP252): inactive
Potency (CP256): inactive
Potency (CP260): inactive
Potency (CP262): inactive
Potency (CP266): inactive

CCN(CC)CCN1C(=O)CN=C(c2ccccc2F)c2cc(Cl)ccc21
Potency (CP191): inactive
Potency (CP192): inactive
Potency (CP201): inactive
Potency (CP215): inactive
Potency (CP217): inactive
Potency (CP247): inactive
Potency (CP250): inactive
Potency (CP252): inactive
Potency (CP256): inactive
Potency (CP260): inactive
Potency (CP262): inactive
Potency (CP266): inactive
Potency (CP268): inactive

COc1ccc(C(CN(C)C)C2(O)CCCCC2)cc1 (configuration not stated)
Potency (CP185): inactive
Potency (CP191): inactive
Potency (CP192): inactive
Potency (CP201): inactive
Potency (CP211): inactive
Potency (CP215): inactive
Potency (CP217): inactive
Potency (CP237): 7.08 µM (active)
Potency (CP238): inactive
Potency (CP247): inactive
Potency (CP250): inactive
Potency (CP252): inactive
Potency (CP256): inactive
Potency (CP260): inactive
Potency (CP262): inactive
Potency (CP268): inactive

C=C1CC[C@@]2(O)[C@H]3Cc4ccc(O)c5c4[C@@]2(CCN3CC2CC2)[C@H]1O5
Potency (CP185): inactive
Potency (CP192): inactive
Potency (CP194): inactive
Potency (CP201): inactive
Potency (CP211): inactive
Potency (CP215): inactive
Potency (CP217): inactive
Potency (CP238): inactive
Potency (CP247): inactive
Potency (CP250): inactive
Potency (CP252): inactive
Potency (CP256): inactive
Potency (CP262): inactive
Potency (CP265): inactive
Potency (CP266): inactive
Potency (CP268): inactive
